From PubChem BioAssay AID1875 (Broad Institute, 2009)
Among all 300,000 compounds or so, about 65 (0.02%) were called active.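 Rule for the calls: active = lowest replicate activity score at least 50, where 100 means six control SD above control mean; inconclusive = lowest score under 50 but half or more replicates reach 50; inactive = the rest.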 This excerpt belongs to a sample that is enriched for actives.

Test: polyadenylation inhibitors in yeast reporter cells, primary screen, luminescence, S. cerevisiae (AID 1875);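 note: yeast exposed to compound for 9 h at 30 °C; higher score means more reporter readthrough which indicates perturbed polyadenylation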
Conditions: S. cerevisiae SKY197-pL101 polyadenylation reporter, beta-gal luminescence; at 12 µM; stronger effect = higher value; efflux-impaired pdr1/pdr3 knockout yeast; score 100 = 6 SD above DMSO

Activity score, inactive:
C#CCOCCOCCOCCNc1nc(N2CCN(C(=O)C([C@@H](C)CC)n3cc(C(N)COC(=O)C(F)(F)F)nn3)CC2)nc(N2CCN(C(=O)[C@H](CCCCN)n3cc(C(N)CC(C)C)nn3)CC2)n1 (stereo not given in full) -6.03%, COc1ccccc1OCC(=O)Nc1ccccc1C(=O)NC1CC1 -4.06%, CCOc1ccc2sc(NS(=O)(=O)c3ccc(N)cc3)nc2c1 -8.96%, COC(=O)c1ccc(SCc2ccccc2)nc1 5.84%, COc1ccc(OC)c(NC(=O)CSc2nc(-c3ccccc3)cc(=O)[nH]2)c1 -4.65%, CN(CCO)c1ccc(/C=N/Nc2nncc3ccccc23)cc1 -9.02%, COc1ccccc1N1CCN(S(=O)(=O)c2ccc3c(c2)NC(=O)CS3)CC1 9.75%, O=C(NCc1ccccc1)C(c1cccnc1)N(C(=O)c1csnn1)c1ccc(F)cc1 (stereo not given) 5.05%, COc1ccc(C(=O)N(Cc2ccccc2)c2ccc(C)cc2)cc1S(=O)(=O)N1CCOCC1 -2.8%, CCCCn1c(N)c(N(CCOC)C(=O)c2oc3ccc(OC)cc3c2C)c(=O)[nH]c1=O -1.46%, COC(=O)C(=Nc1ccccc1)/C(C(=O)C(=O)N(C)c1ccccc1)=C(\O)c1ccc(Cl)cc1 3.12%, CC(C)CCNC(=O)c1cccnc1Sc1ccccc1 -10.2%, CCc1noc(C)c1C(=O)Oc1ccc(N(C)S(=O)(=O)c2ccc(C)c(C)c2)cc1 0.103%, Cc1ccc(NS(=O)(=O)c2ccc(C(C)(C)C)cc2)cn1 -9.91%, COc1ccc(-c2nn(-c3ccccc3)cc2CN2CCCO2)c(F)c1 0.939%, O=C(NN1C(=O)C2C3C=CC(O3)C2C1=O)c1ccncc1 (stereo not given) 2.42%, CCOc1ccc(N2CC(C(=O)NCc3ccccn3)CC2=O)cc1 (stereo not given) 9.19%, O=C(NCCCn1ccnc1)/C(=C\c1ccccc1F)NC(=O)c1ccccc1 11.1%, O=C(NCc1ccco1)c1ccc(NS(=O)(=O)c2cccc([N+](=O)[O-])c2)cc1 -6.5%, COc1ccc(N2CCN(CCNC(=O)c3nnc(Cc4c(F)cccc4Cl)o3)CC2)cc1 -12.7%, CCOc1ccccc1N1C(=O)CC(Sc2nccc(C)n2)C1=O (stereo not given) 13.3%, CC(C)COP(=O)(c1ccc(N(C)C)cc1)C(Nc1ccccc1)c1cccnc1 (stereo not given) 9.1%, CC(C)=CC(=O)Nc1nnc(-c2ccc(F)cc2)s1 24%, Cc1cc(C)nc(NS(=O)(=O)c2ccc(N/C=C\C(=O)c3cccs3)cc2)n1 -11%, CC(C)c1ccc(OCC(O)CN2CCN(c3ccccn3)CC2)cc1 (stereo not given) -11.9%
